HePTP inhibitor: human HePTP phosphatase inhibition; P35236; recombinant HePTP phosphatase activity, OD absorbance; inhibition, % at 20 µM; 110,000 tested, 0.64% active; AID 521; in the data active = inhibition above about 50%
Target sequence (P35236 whole entry, looked up): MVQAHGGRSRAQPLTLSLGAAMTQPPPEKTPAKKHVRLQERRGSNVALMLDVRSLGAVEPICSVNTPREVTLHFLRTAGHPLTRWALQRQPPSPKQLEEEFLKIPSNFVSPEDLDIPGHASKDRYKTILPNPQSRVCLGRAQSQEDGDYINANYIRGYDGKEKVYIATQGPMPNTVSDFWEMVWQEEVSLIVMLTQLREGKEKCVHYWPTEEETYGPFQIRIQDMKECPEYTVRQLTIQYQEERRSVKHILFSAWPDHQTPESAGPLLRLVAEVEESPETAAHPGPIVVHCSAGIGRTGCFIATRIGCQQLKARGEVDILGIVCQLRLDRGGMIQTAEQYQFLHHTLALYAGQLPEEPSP
hDAT+cocaine: changed human dopamine transporter uptake under cocaine IC80; LLC-PK1 hDAT cells, [14C]-dopamine uptake with cocaine IC80; actives deviate in either direction; 110,000 tested, 1.3% active; AID 449768; Q01959; B-score at 10 µM;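 active = Z score or B-score, a plate-position-corrected score, falls beyond the plate's 99.7% confidence bounds, in either direction; inactive = both scores lie inside the 99.7% bounds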
TNAP act mid DEA: activates human TNAP at intermediate phosphate acceptor concentration | purified TNAP, CDP-star luminescence, 100 mM DEA, 30 min; hits give high values; scale: 0 levamisole-inhibited, 1 vehicle-only enzyme | activation factor at 20 µM | 64,000 tested, under 10 active | AID 813;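 active = activation factor of at least 2 at 20 µM, relative to controls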
D1 allo mod: D1 dopamine receptor (human) allosteric modulation; 58,000 tested, 5.9% active; HEK293 D1, CRE-luciferase, dopamine EC30 potentiation; actives deviate in either direction; B-score at 10 µM; P21728;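 active = luminescence count or its row- and column-corrected plate score outside the 99.7% band of the plate's sample wells, on either side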
Candida biofilm: kills Candida albicans biofilms; AID 834; 85,000 tested, 0.14% active; inhibition, % at 6 µM; C. albicans biofilm + clotrimazole, Alamar Blue;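 active = inhibition above 20%; inactive = inhibition below 20%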;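 also: preformed 24 hr biofilms exposed to compound for 48 hr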
PLAP act: human PLAP activation; 96,000 tested, 1.2% active; purified PLAP enzyme, luminescent substrate read-out; hits give high values; activation fold at 20 µM; P05187; in the data active = activation fold above about 2
Hits are given with their value; . = inactive; / = no result given. This excerpt belongs to a sample that is enriched for hits.

SMILES	HePTP inhibitor	hDAT+cocaine	TNAP act mid DEA	D1 allo mod	Candida biofilm	PLAP act
O=C1CSC(c2cn(-c3ccccc3)nc2-c2cccs2)N1CC1CCCO1 (stereo not drawn)	.	2.7	.	.	.	.
CCOC(=O)COc1ccc(/C=C2\C(=O)NC(=O)N(c3cc(C)cc(C)c3)C2=O)cc1Br	.	/	/	/	/	/
Cc1cc(C)c2c(N)c(C(=O)Nc3nccs3)sc2n1	.	.	.	-6.6	.	.
COc1cc(/C=C2\C(=O)N(c3cccc(C(=O)O)c3)N=C2C)c([N+](=O)[O-])cc1OC	74.7	/	/	/	/	/
COc1ccc(S(=O)(=O)NC2CCSC2=O)cc1 (stereo not drawn)	.	/	/	/	/	/
O=[N+]([O-])c1cc(C(F)(F)F)ccc1NCCNC(=S)Nc1ccc(Cl)cc1	104	.	/	/	/	.
COc1ccccc1Nc1ncnc2nc[nH]c12	/	.	/	/	/	2
CC1=NN(c2cccc(C(=O)O)c2)C(=O)/C1=C\c1ccc(-c2cc([N+](=O)[O-])ccc2C)o1	56	/	/	/	/	/
C=C(C)COc1ccc(-c2[nH]ncc2-c2ccccc2OC)c(O)c1	.	.	.	.	.	2.5
COc1ccc(S(=O)(=O)N(CC(=O)Nc2ccc(C(C)=O)cc2)c2cc(C)cc(C)c2)cc1OC	.	/	/	/	/	/
CCN(CC)c1ccc(NC(=O)/C=C\C(=O)O)cc1	.	/	/	/	/	/
CCNc1nc(CC)nc2c1oc1ccccc12	.	.	.	/	.	/
Cc1ccc(NC(=O)NC2CCCCC2)cc1Cl	.	.	.	.	.	.
Cc1ccc(-c2cc(C(=O)NC(C)C)c3ccccc3n2)s1	.	/	/	/	/	/
O=C(O)c1ccc(NC(=O)c2ccc3c(c2)C(=O)N(c2ccc([N+](=O)[O-])cc2)C3=O)cc1	59	/	/	/	/	/
c1ccc(CCNc2ncnc3nc[nH]c23)cc1	.	.	.	.	.	2.2
O=C(Nc1ccc(-c2nc3ccccc3[nH]2)cc1)c1ccc(Cl)c(Cl)c1	101	/	/	/	/	/
C/C(CC(=O)Nc1cccc(C)n1)=N\NC(=O)c1ccco1	.	/	/	/	/	/
N=c1c2c(n(Cc3cccc(Cl)c3)c3c1CCC3)CCCC2	/	-9.3	/	/	.	/
CCCCOC(=O)c1cccc(NC(=S)NC(=O)c2ccccc2Cl)c1	.	/	/	/	/	/
O=C(O)C1C2CCC(O2)C1C(=O)NCc1ccc(F)cc1 (stereo not drawn)	103	/	/	/	/	/
COc1cc(Br)c(/C=C2\C(=O)N(c3cccc(C(=O)O)c3)N=C2C)cc1OC	77.2	/	/	/	/	/
COCCNC(=O)C1c2ccccc2C(=O)N(CCOC)C1c1ccc(F)cc1 (stereo not drawn)	.	-7.6	.	.	.	.
COc1cc(-c2nc3n(n2)C(c2cccc(OC)c2OC)C2=C(CCCC2=O)N3)cc(OC)c1OC (stereo not drawn)	.	2.67	.	.	.	.
CC(=O)Nc1cccc(/C(C)=N/N=C2/NC(=O)C(CC(=O)Nc3ccc(C)c(Cl)c3)S2)c1 (stereo not drawn)	.	/	/	/	/	/
SMILES	HePTP inhibitor	hDAT+cocaine	TNAP act mid DEA	D1 allo mod	Candida biofilm	PLAP act
Cc1cc(C)c2nc(N3CCCC(C(=O)N4CCN(c5ncccn5)CC4)C3)sc2c1 (stereo not drawn)	/	.	/	/	.	.
CCOc1cc(C(=O)Nc2cc(C)ccn2)cc(OCC)c1OCC	.	3	.	.	.	.
CCOC(=O)Cc1c(C)nc2c(-c3ccccc3)c(C)nn2c1C	/	.	/	/	.	/
CCOC(=O)N1CCC(N2C(=O)c3ccccc3C2Nc2cccnc2)CC1 (stereo not drawn)	.	.	.	.	.	.
COc1ccc(C2C3=C(CCCC3=O)Nc3nc(-c4cc(OC)c(OC)c(OC)c4)nn32)cc1OC (stereo not drawn)	.	4.01	.	-3.02	.	.
COc1ccc(Cl)cc1N/C(N)=N/c1nc(CSc2ccc(C)cc2)cc(=O)[nH]1	/	.	/	/	.	2.6
O=C1NC(=O)N(c2ccccc2F)C(=O)/C1=C/c1ccc(Sc2ccccc2)o1	.	/	/	/	/	/
COC(=O)c1ccc(NC(=O)c2ccccc2SC)cc1	/	3.3	/	/	.	.
CNC(=O)CCc1nc(-c2ccc(C(C)(C)C)cc2)no1	.	.	.	/	.	.
O=C(Nc1ccc2c(c1)OCCO2)c1cc2ccccc2o1	.	/	/	/	/	/
COC(=O)c1cc(CSc2nc3ccccc3[nH]2)oc1C	/	.	/	/	/	2.3
CCn1c(SCC(=O)Nc2cc(C)on2)nnc1-c1ccc(S(=O)(=O)N2CCN(C)CC2)cc1	/	.	/	/	.	2
CCCNC(=O)c1c(NC(=O)c2ccccc2Cl)sc2c1CCC(C)C2 (stereo not drawn)	.	/	/	/	/	/
Cc1ccc(C(=O)Nc2c(C)cc(C)cc2C)cc1	.	/	/	/	/	/
Cc1nc2c(-c3ccc(F)cc3)c(C)nn2c(C)c1CCC(=O)NC(C)CCc1ccco1 (stereo not drawn)	.	.	.	-3.3	.	/
Cc1cc(Cl)ccc1OCCCC(=O)NC1CCCCCCC1	.	/	/	/	/	/
Cc1sc(NC(=O)CN2CCOCC2)nc1-c1ccc2c(c1)CCN2S(=O)(=O)c1ccccc1	/	.	/	/	.	.
COc1ccc(-n2c(C)cc(C(=O)Cn3c(NCCO)nc4ccccc43)c2C)cc1	.	2.1	.	.	.	.
O=C(CN1CCOCC1)Nc1nc(-c2ccc3c(c2)CCN3S(=O)(=O)c2ccccc2)cs1	.	.	.	.	.	2
Cn1cccc1Cc1nnc(SCC(=O)Nc2cccc(F)c2)n1CCc1ccccc1	.	2.1	.	.	.	.
CCN(CC(=O)NCc1ccc(F)cc1)Cc1nc2cc(Cl)ccc2c(=O)[nH]1	/	.	/	/	.	2.7
O=C1N=c2ccc(Br)cc2=C1c1sc(Nc2ccc(O)cc2)nc1O	93	/	/	/	/	/
COc1ccc(C(=O)Nc2ccc(O)c(-c3nc4ccccc4o3)c2)cc1OC	.	/	/	/	/	/
Oc1cccc(/C=N/Nc2nc(N3CCOCC3)nc(N3CCOCC3)n2)c1	.	/	/	/	/	/
COC(=O)c1sc(NC(=O)c2sc3cc(C)ccc3c2Cl)c(C#N)c1C	103	/	/	/	/	/
SMILES	HePTP inhibitor	hDAT+cocaine	TNAP act mid DEA	D1 allo mod	Candida biofilm	PLAP act
CCc1ccc(CNC(=O)c2cc3c(C)nc4ccccc4c3o2)cc1	/	.	/	/	.	.
CCOc1ccc(NC(=O)c2ccccc2O)cc1	.	.	.	-4.7	.	/
COc1ccc(NC(=O)N2CCN(c3cccc(C(F)(F)F)c3)CC2)cc1	.	.	.	.	.	.
CCOc1ccc2nc(SCC(=O)N3CCN(C(=O)c4ccco4)CC3)sc2c1	/	-1.7	/	/	.	.
Cc1ccc2c(c1)C(=Cc1nc3ccccc3c(=O)n1-c1ccccc1[N+](=O)[O-])C(=O)N2	104	/	/	/	/	/
CC(C)n1c(C(O)c2ccc3c(c2)OCO3)nc2ccccc21 (stereo not drawn)	.	.	.	.	.	2.4
CCN(CC(=O)Nc1ccc(N2CCOCC2)cc1)Cc1nc2ccccc2c(=O)[nH]1	/	.	/	/	.	2.1
c1c2c(cc3sc(N4CCOCC4)nc13)OCCO2	.	.	.	-4.9	/	.
CCC(C)NC(=O)CN(c1ccc2c(c1)OCO2)S(=O)(=O)c1c(C)n[nH]c1C (stereo not drawn)	.	.	.	.	.	2.2
CC(C)(C)c1ccc(C(c2ccccc2)C2([N+](=O)[O-])C(=O)c3ccccc3C2=O)cc1 (stereo not drawn)	.	/	/	/	/	/
Cc1cc(C)c2nc(N3CCC(C(=O)N4CCN(C(=O)c5ccco5)CC4)CC3)sc2c1	/	3.7	/	/	.	.
